Rows were chosen to be rich in hits. Some 4% of all compounds tested hit in one or more screens of this group.
CF NFkB block: inhibitors of PAF-induced NF-kB signaling, primary screen, cell-based, GFP fluorescence, uHTS; inhibition, % at 5 µM; AID 588850, 2011; 360,000 compounds, 0.86% hits; KKLEB NF-kB-GFP reporter, GFP fluorescence overnight;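 active = at least 50% inhibition at 5 µM, scaled per plate between neutral and stimulator controls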;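 also: PAF is a Pseudomonas aeruginosa culture filtrate used as stimulus; plate controls were PAF-stimulated DMSO wells for no effect and unstimulated DMSO wells for full effect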
Peg3 prom inh: Peg3 promoter-driven luciferase inhibitors, primary screen, cell-based, HeLa, luciferase luminescence; inhibition, % at 20 µM; HeLa PEG-Prom luciferase reporter, overnight; 360,000 compounds, 1.7% hits; AID 588405, 2011;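 active = inhibition of at least 50% at 20 µM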
TWEAK-Fn14 inh: inhibitors of TWEAK-Fn14 signaling, primary screen, luciferase reporter cells, uHTS; AID 1159606, 2016; inhibition, % at 10 µM; TWEAK-stimulated Fn14 reporter cells, luciferase luminescence, 8 h; 360,000 compounds, 2% hits; in the data active = inhibition above about 50%
TROY NFkB inh: inhibitors of TROY-driven NF-kB signaling, primary screen, Q293 LMP1-TROYcd cells, NF-kB luciferase, uHTS; Q293 LMP1-TROYcd NF-kB luciferase reporter, 4 h; inhibition, % at 10 µM; 360,000 compounds, 0.98% hits;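 active = compounds whose plate-normalised and pattern-corrected inhibition of the luciferase reporter signal at the single screening dose is 50% or more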
KKLEB tox: cytotoxicity in KKLEB CF airway cells, primary screen, cytotoxicity control for CF NF-kB inhibitor project, cell-based, uHTS, fluorescence assay plates | 360,000 compounds, 0.36% hits | KKLEB CF airway cells viability, ATPlite luminescence, overnight; active compounds read low; cells stimulated with P. aeruginosa culture filtrate | activity change (cytotoxicity), % at 5 µM;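 active = corrected activity change at or below -50% at 5 µM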
HIF-2a inh: HIF-2a reporter inhibitors, primary screen, luminescence, 786-0 RCC cells | 786-0 RCC cells HIF-2a reporter, luciferase luminescence, overnight | inhibition, % at 18.8 µM | 360,000 compounds, 0.72% hits;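 active = inhibition of the luminescence signal of 40% or more relative to plate controls, in a single-dose primary screen at 18.75 µM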
* marks the source's active call; other numbers are inactive results.

SMILES	CF NFkB block	Peg3 prom inh	TWEAK-Fn14 inh	TROY NFkB inh	KKLEB tox	HIF-2a inh
COc1cccc(-c2nc3c(c(SCC(=O)N4CCOCC4)n2)Cc2c(CO)cnc(C)c2O3)c1	37.5	59.0*	4.9	1.6	-11.3	3.2
COc1cccc(-c2cc(C(=O)Nc3cccc(O)c3)no2)c1	-26.4	-217.9	65.8*	44.0	-38.2	-121.3
Cc1ccc(S(=O)(=O)N2CCc3ccccc3C2)cc1	-10.2	12.6	7.7	-8.4	1.0	7.6
CCOc1cc(N2CCOCC2)c(OCC)cc1NC(=O)c1ccc(OCc2c(C)noc2C)c(OC)c1	-17.8	50.5*	15.1	10.5	15.2	7.3
O=C(NC(Nc1nc2ccc([N+](=O)[O-])cc2s1)(C(F)(F)F)C(F)(F)F)c1ccccc1Cl	45.0	65.2*	90.2*	65.6*	-53.0*	15.2
CCCCC(=O)Nc1ccc(N2CCN(c3ccc(F)cc3)CC2)cc1	-4.0	6.9	11.4	0.3	8.4	18.3
COc1ccc2nc3n(c(=O)c2c1)-c1ncccc1C(=O)NC3CC(C)C (configuration not stated)	-14.0	8.2	76.3*	1.9	6.8	11.0
COC(=O)Cn1c(=O)c(C(=O)CCl)c(N)n(Cc2ccccc2)c1=O	27.6	80.7*	30.9	-1.7	5.4	29.5
O=C(NC1CCOC1=O)c1ccccc1 (configuration not stated)	25.4	8.3	13.4	-16.0	-10.2	-1.2
CC(=O)Oc1ccc(N2C(=O)C3C(C2=O)C2C=CC3C23CC3)cc1[N+](=O)[O-] (configuration not stated)	-11.1	7.2	1.9	-13.6	9.5	7.1
C[C@@H]1COC(=O)[C@H](CC(=O)OC(C)(C)C)C/C=C\C[C@@H](CC(=O)NCCO)C(=O)N1	-1.5	-7.7	16.4	-6.9	-1.5	11.4
COc1ccc([C@H]2CC(=O)C=C(c3ccnc4ccc(Cl)cc34)C2)cc1	19.1	23.3	51.9*	39.2	3.3	24.6
COc1ccccc1CNc1nc2cc(-c3ccc(OC)c(OC)c3)sc2c(=O)n1C	10.5	-4.1	77.0*	43.5	-1.6	-34.7
C=CC[n+]1ccc(/C=C2\C=Cc3cc(C)ccc3N2CC)c2ccccc21	48.4	43.1	17.7	50.2*	-33.1	-18.3
COCCN1CC(C(=O)N2CCC(Oc3ccccc3OC)CC2)CCC1=O (configuration not stated)	-3.1	-4.1	-35.2	-6.4	4.2	-8.1
CC1=NN(c2ccccc2)C(=O)/C1=C\C=C\c1ccccc1	-2.3	71.0*	94.0*	49.4	7.1	87.3*
CCCc1sc(N/N=C/c2ccccn2)nc1-c1ccc(F)cc1	35.6	-42.2	-20.3	-9.3	-50.7*	-95.4
N#Cc1c(NCCN)nc(-c2ccccc2)c2c1CCCC2	21.2	66.5*	0.9	11.2	-7.3	24.4
COc1ccc(C(C)=O)cc1CSc1nnc(Nc2ccc(C)cc2)s1	24.0	8.1	62.6*	29.0	-3.7	15.0
COC(=O)c1c(NC(=O)COC(=O)c2ccc(Cl)cc2[N+](=O)[O-])sc2c1CCCCC2	2.8	70.9*	-23.7	-3.5	5.7	4.8
CNc1ccc(Oc2c(F)c(F)nc(F)c2F)cc1	3.4	1.1	3.5	-18.0	4.0	6.0
Cc1ccc(N2C(=O)CS/C2=N\C(=S)Nc2ccccc2)cc1	5.8	-8.9	-14.8	-24.2	-1.4	-9.9
Cc1nc(-c2cccs2)sc1C(=O)O	0.9	-10.2	-4.1	-15.1	-26.2	7.1
CN(Cc1ccc(F)cc1)C(=O)C(Cc1ccccc1)NC(=O)c1ccccc1 (configuration not stated)	-12.6	34.7	22.7	16.1	0.6	14.8
COc1ccc(Nc2ncnc3c2c(C)c(C)n3CCCN(C)C)cc1	-5.8	-69.3	58.7*	54.5*	5.1	-50.6
CNC(=O)c1c(NC(=O)c2ccc(S(=O)(=O)N3CCCCC3)cc2)sc2c1CCN(C(C)C)C2	14.0	-8.8	-15.2	1.7	-17.8	5.1
COc1ccc(C(=O)Nc2ccc(Oc3nc(C)nc4sc(-c5ccccc5)cc34)cc2)cc1OC	48.1	-1.3	1.9	-17.2	-53.3*	-9.0
